Results from PubChem BioAssay AID1159580 (chemical genetic matrix, 2015).
Where “and” joins values, the source holds several entries; their conditions need not be identical. Identical values can stand only once. Out of some 5,500 compounds screened, about 2,000 (36%) were called active. Roughly 18% stayed inconclusive and do not appear here. Cut-off read from the data, not from the text of the source: active = normalized growth mostly below about 0.91 (no sharp cut-off); inconclusive = no clear call, values can overlap the other calls; inactive = mostly above about 0.92. This is one part of the list.

Assay: chemical genetic growth profiling, strain panel (AID 1159580);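 note: tested at 20 µM; growth read once vehicle control cultures reached saturation at 30 °C; 1 = growth at the plate median or of vehicle wells; lower values mean less growth of the strain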
Conditions: S. cerevisiae deletion strains, growth OD

Measured: normalized growth

C[C@H]1O[C@@H](O[C@H]2[C@@H](O)C[C@H](O[C@H]3[C@@H](O)C[C@H](O[C@H]4CC[C@]5(C)C6C[C@@H](O)[C@]7(C)[C@@H](C8=CC(=O)OC8)CC[C@]7(O)C6CC[C@@H]5C4)O[C@@H]3C)O[C@@H]2C)C[C@H](O)[C@@H]1O (stereo partly drawn)
inactive: locus YAL013W, strain DEP1, hits give low values 0.992 | locus YAL021C, strain ccr4, hits give low values 0.982 | locus YAL026C, strain drs2, hits give low values 1.01 | locus YAL030W, strain snc1, hits give low values 0.991 | locus YBL061C, strain skt5, hits give low values 0.99 | locus YBR009C, strain hhf1, hits give low values 1.08 | locus YBR021W, strain FUR4, hits give low values 1.01 | locus YBR023C, strain chs3, hits give low values 0.994 | locus YBR171W, strain sec66, hits give low values 0.984 | locus YBR229C, strain ROT2, hits give low values 1 | locus YBR231C, strain swc5, hits give low values 0.989 | locus YBR279W, strain paf1, hits give low values 0.996 | locus YCL011C, strain gbp2, hits give low values 0.967 | locus YCL016C, strain dcc1, hits give low values 0.992 | locus YCL029C, strain bik1, hits give low values 0.977 | locus YCL061C, strain MRC1, hits give low values 1.01 | locus YCL069W, strain vba3, hits give low values 0.991 | locus YCR088W, strain abp1, hits give low values 0.997 | locus YDL005C, strain med2, hits give low values 0.98 | locus YDL035C, strain GPR1, hits give low values 0.987 | locus YDL040C, strain nat1, hits give low values 0.999 | locus YDL074C, strain BRE1, hits give low values 0.982 | locus YDL101C, strain DUN1, hits give low values 1.01 | locus YDL134C, strain PPH21, hits give low values 1.03 | locus YDL185W, strain tfp1, hits give low values 0.955 | locus YDL192W, strain arf1, hits give low values 0.983 | locus YDR001C, strain nth1, hits give low values 0.982 | locus YDR069C, strain doa4, hits give low values 0.996 | locus YDR101C, strain arx1, hits give low values 0.982 | locus YDR137W, strain rgp1, hits give low values 0.978 | locus YDR150W, strain NUM1, hits give low values 0.991 | locus YDR159W, strain sac3, hits give low values 1.02 | locus YDR162C, strain NBP2, hits give low values 1.03 | locus YDR195W, strain ref2 0.987 | locus YDR297W, strain sur2, hits give low values 0.987 | locus YDR318W, strain mcm21, hits give low values 1 | locus YDR334W, strain swr1, hits give low values 0.957 | locus YDR335W, strain msn5, hits give low values 0.98 | locus YDR388W, hits give low values 0.984 | locus YDR392W, strain spt3, hits give low values 0.975 | locus YDR502C, strain sam2, hits give low values 1.01 | locus YEL003W, strain gim4, hits give low values 0.997 | locus YEL037C, strain rad23, hits give low values 1 | locus YEL061C, strain CIN8 (second series), hits give low values 0.992 | locus YEL061C, strain CIN8, hits give low values 1 | locus YER015W, strain faa2, hits give low values 1.01 | locus YER016W, strain bim1, hits give low values 0.987 | locus YER110C, hits give low values 0.961 | locus YER111C, strain swi4, hits give low values 1.01 | locus YER155C, strain BEM2 (second series), hits give low values 1.04 | locus YER155C, strain BEM2, hits give low values 0.986 | locus YER167W, strain BCK2, hits give low values 0.992 | locus YFR010W, strain ubp6, hits give low values 1 | locus YGL078C, strain dbp3, hits give low values 1 | locus YGL086W, strain mad1, hits give low values 0.969 | locus YGL167C, strain pmr1, hits give low values 0.998 | locus YGL173C, strain kem1, hits give low values 0.981 | locus YGL227W, strain vid30, hits give low values 0.99 | locus YGL240W, strain doc1, hits give low values 0.973 | locus YGL248W, strain PDE1, hits give low values 1.02 | locus YGL253W, strain hxk2, hits give low values 0.957 | locus YGR135W, strain pre9, hits give low values 1.01 | locus YGR252W, strain gcn5, hits give low values 1.09 | locus YHR013C, strain ard1, hits give low values 0.977 | locus YHR027C, strain rpn1, hits give low values 0.976 | locus YHR030C, strain SLT2, hits give low values 0.983 and 1.05 | locus YHR079C, strain IRE1 (second series), hits give low values 0.982 | locus YHR079C, strain IRE1, hits give low values 1.06 | locus YHR094C, strain hxt1, hits give low values 0.973 | locus YHR129C, strain ARP1, hits give low values 0.993 | locus YHR142W, strain chs7, hits give low values 0.964 | locus YHR200W, strain rpn10, hits give low values 0.97 | locus YIL066C, strain RNR3, hits give low values 1 | locus YIL073C, strain SPO22, hits give low values 0.937 | locus YIL125W, strain kgd1, hits give low values 0.941 | locus YIR030C, strain dcg1, hits give low values 0.99 | locus YJL092W, strain hpr5, hits give low values 0.996 | locus YJL095W, strain BCK1 (second series), hits give low values 0.976 | locus YJL095W, strain BCK1, hits give low values 1.02 and 1.06 | locus YJL115W, strain asf1, hits give low values 0.984 | locus YJL129C, strain trk1, hits give low values 0.979 | locus YJL134W, strain LCB3, hits give low values 0.985 | locus YJL154C, strain vps35, hits give low values 0.977 | locus YJL164C, strain tpk1, hits give low values 1.02 | locus YJL166W, strain qcr8, hits give low values 0.939 | locus YJL168C, strain set2, hits give low values 0.998 | locus YJL187C, strain SWE1 (second series), hits give low values 1.02 | locus YJL187C, strain SWE1, hits give low values 0.993
